± gives the standard deviation of the averaged measurements.
Experiments:
[1] = tested on: Molm13; assay: cell viability relative to DMSO control (bortezomib = 0%); higher = less growth inhibition; conditions: 10 nM; 72 h
Procedure, shortened: (§1)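 Acute myeloid leukemia cells, 1000 per well in 50 µL, were incubated for 72 h on 384-well plates with 679 approved and investigational compounds, each at a single 10 nM dose. Viability was read by CellTiter-Glo luminescence. Values were expressed as percentages through per-plate linear regression against DMSO-treated (100%) and positive-control-treated (0%) cells.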

[2] = tested on: Mv4-11; assay: as above; conditions: 10 nM; 72 h
Procedure, shortened: as §1

Structure (SMILES) | cell viability [1] [%] | cell viability [2] [%]
COc1cc2ncnc(Nc3ccc(O)cc3)c2cc1OC [Janex 1] | 101 ± 12 | 111 ± 5.3
CC1(COc2ccc3c(c2)ncn3-c2ccc3cccc(N4CCC(N)CC4)c3n2)COC1 [Crenolanib] | 14.9 ± 3.8 | 18.2 ± 5.8
CC[C@H](Nc1ncnc2[nH]cnc12)c1nc2cccc(F)c2c(=O)n1-c1ccccc1 [CAL-101 (Idelalisib, GS-1101)] | 93.7 ± 22 | 105 ± 6.2
Nc1cccc(-c2nc(N3CCOCC3)c3oc4ncccc4c3n2)c1 [PIK-inhibitors] | 82.5 ± 19 | 103 ± 15
CC[C@@H]1C(=O)N(C)c2cnc(Nc3ccc(C(=O)N[C@H]4CC[C@H](N5CCN(CC6CC6)CC5)CC4)cc3OC)nc2N1C(C)C [Volasertib (BI 6727)] | 104.1 ± 0.8 | 117 ± 15
COc1cc2ncnc(Nc3cccc(O)c3)c2cc1OC | 109 ± 6.3 | 109 ± 8.6
O=C(c1ccc(/C=C/c2n[nH]c3ccccc23)cc1)N1CCNCC1 | 104 ± 4.2 | 92.9 ± 17
C[C@H]1Oc2cc(cnc2N)-c2c(nn(C)c2C#N)CN(C)C(=O)c2ccc(F)cc21 | 115 ± 8.8 | 112 ± 19
CCc1cnn2c(NCc3ccc[n+]([O-])c3)cc(N3CCCC[C@H]3CCO)nc12 | 93.2 ± 28 | 86.6 ± 15
Cc1ccc(C(=O)N(CCCN)[C@@H](c2oc3cc(Cl)ccc3c(=O)c2Cc2ccccc2)C(C)C)cc1 | 2.68 ± 8.6 | -0.7 ± 5.9
CC1(C)OC(=O)C=C[C@]2(C)[C@H]3CC[C@@]4(C)[C@H](c5ccoc5)OC(=O)[C@H]5O[C@]54[C@]3(C)C(=O)C[C@@H]12 [Obacunone] | 108 ± 7.3 | 109 ± 19

From the supplement of paper PMC8699584
